The values below come from PubChem BioAssay (NCATS).

Each structure is given as a SMILES string. Results filed as inconclusive are left out. A call without a number means that no potency is given here. The source made the active and inactive calls. The call rests on the fitted dose curve; in most records, active means well fitted cell-killing curve with a large enough effect; inconclusive means small, poorly fitted or top-dose-only effect; inactive means no such curve, though single readings can be large or run the other way.
Potency means the concentration at half of the fitted maximal effect.

A short description of this assay: qHTS of pediatric cancer cell lines to identify multiple opportunities for drug repurposing: Primary screen for Rh30 cells (AID 1347107). Further: nearly all actives have a fitted effect of over 75% in size. The conditions noted are these: Rh30 rhabdomyosarcoma viability, CellTiter-Glo luminescence, 48 h; series mostly up to 46 µM. From the text: Drug repurposing or repositioning has been offered as a strategy for drug development in oncology programs. This approach has special potential for childhood cancers and other rare or orphan diseases, where the expected return on new drug development has been a disincentive to pharmaceuticals.
In this project we exploit the poly-pharmacology of drugs to discover new indications via phenotypic screening of a panel of 19 well-characterized cell lines derived from solid tumors seen in children and adolescents. The goal is to identify approved drugs with previously unrecognized anticancer properties that has the potential to reveal new mechanisms and biological processes involved in carcinogenesis or drug resistance. We employed a titration-based paradigm (quantitative high-throughput screening or qHTS), where all compounds were tested at multiple concentrations for their effect on cell viability. Concentration-response curves (CRCs) were derived directly from the primary screen, and both potency and efficacy values were used to identify compounds with robust bioactivity profiles. We screened the NIH Chemical Genomics Center (NCGC) Pharmaceutical Collection (NPC) and Mechanism Interrogation Plate (MIPE) small molecule collections of approved and investigational compounds against these cell lines; and measured metabolically active cells after 48 hours of compound treatment as a proxy for cell viability.
Assay Submitter: Nathalia J. Martinez, National Center for Advancing Translational Sciences, National Institutes of Health, Rockville, MD, USA; email: natalia.martinez@nih.gov
[1] Shen, M et al. Quantitative high-throughput phenotypic screening of pediatric cancer cell lines identifies multiple opportunities for drug repurposing. Oncotarget 2017 Dec 19;9(4):4758-4772. PMID 29435139.
The cells were obtained from University of North Carolina (UNC), Pediatric Preclinical Testing Program (PPT), and Coriell Institute (CI).
qHTS cell viability assay:
Cells were assayed in growth media at a density of 500-1,000 cells/well. Five microliters of cells were dispensed into 1,536-well, white, solid-bottom, TC-treated plates (Greiner Bio One) using a multidrop dispenser and incubated at 37 degrees C, 5% CO2, under a humidified atmosphere for 5 hours. Twenty-three nanoliters of compounds and controls (neutral control DMSO or positive control bortezomib at final concentration of 2.3 µM) were subsequently transferred by Kalypsys pintool. For primary screens, the MIPE collection was tested at 11-point dilutions (final concentrations range from 0.78 nM to 46 µM) and the NPC collection at 8-point dilutions (final concentrations range from 0.59 nM to 46 µM). Compounds tested in follow-up screens were assayed at 11-point dilutions. Cells were incubated for 48 hours, followed by addition of 3 µL of CellTiter-Glo (Promega). After a 15 min incubation at room temperature, samples were analyzed for luminescence intensity using a ViewLux High-throughput CCD imager equipped with clear filters.
On the technique in general: qHTS replaces the single test concentration by a dilution series.
As for `Cc1cc2nc3c(=O)[nH]c(=O)nc-3n(CC(O)C(O)C(O)CO)c2cc1C` (stereo not given), the Potency result is “inactive”.

Take `C[C@H](CCC(=O)O)[C@H]1CC[C@H]2[C@H]3[C@@H](CC[C@]12C)[C@@]1(C)CC[C@@H](O)C[C@H]1C[C@@H]3O`: the Potency result was “inactive”. The result for `C=C1[C@H](n2cnc3c(=O)[nH]c(N)nc32)C[C@H](O)[C@H]1CO` reads “inactive”; that for `CN(C)CCOc1ccc(C(=C(CCCl)c2ccccc2)c2ccccc2)cc1`, “inactive”; that for `Cc1cnc(-c2cc(N3CCN(C(=O)CCS(C)(=O)=O)CC3)ncc2Cl)c(C)c1`, “inactive”.

`COc1cc2c(cc1OC)CC(=O)N(CCCN(C)C[C@H]1Cc3cc(OC)c(OC)cc31)CC2`: the Potency result is “inactive”. `CC(NCCc1ccc(O)cc1)C(O)c1ccc(O)cc1` (stereo not given): the Potency result was “inactive”. The result for `COc1cccc(OC)c1-c1cc(C(=O)NC2(C(=O)O)C3CC4CC(C3)CC2C4)nn1-c1ccnc2cc(Cl)ccc12` (stereo not given) reads “inactive”.

For `CCOC(=O)[C@H](CCc1ccccc1)N[C@@H](C)C(=O)N1CCCC1C(=O)O` (stereo not given in full), the Potency result was “inactive”. Consider `O=C1C(CCC(O)c2ccc(F)cc2)C(c2ccc(O)cc2)N1c1ccc(F)cc1` (stereo not given), for which the Potency result is “inactive”. With `COc1c(C)cnc(Cn2cnc3c(Cl)nc(N)nc32)c1C`, the Potency result is “inactive”.

As to `O=C(Nc1ccc(OC(F)(F)F)cc1)c1sccc1NCc1ccnc2ccccc12`, the Potency entry is “inactive”. As to `CCC(C)SSc1ncc[nH]1` (stereo not given), the Potency entry is “inactive”. The result for `Cc1ccc2c(c1)C(=O)[C@]1(O)CCN(c3ccccc3)C1=N2` reads “inactive”. Then `CN1C(=O)C(Cc2c[nH]c3ccccc23)NC1=S` (stereo not given), with “inactive”.

For the compound `COc1ccc2ccc(=O)oc2c1CC=C(C)C`, the Potency entry was “inactive”.

As to `C[C@@H](O)[C@H]1C(=O)N2C(C(=O)OCOC(=O)C(C)(C)C)=C(SC3CN(C4=NCCS4)C3)[C@H](C)[C@H]12`, the Potency entry is “inactive”. For `CCC(c1ccc(O)cc1)C(CC)c1ccc(O)cc1` (stereo not given), the Potency result was “inactive”. For the compound `CC1=C(C(=O)Nc2cc3cn[nH]c3cc2F)C(c2ccc(C(F)(F)F)cc2)CC(=O)N1` (stereo not given), the Potency result is “inactive”. Consider `CCc1cc(-c2n[nH]c(C)c2-c2ccc3c(c2)OCCO3)c(O)cc1O`, for which the Potency entry is “inactive”. Then `CCOC(=O)N1CCN([N+]([O-])=NOc2cc(ON=[N+]([O-])N3CCN(C(=O)OCC)CC3)c([N+](=O)[O-])cc2[N+](=O)[O-])CC1`, with “inactive”; and `Cc1[nH]c(C=C2C(=O)Nc3ccc(S(=O)(=O)N(C)c4cccc(Cl)c4)cc32)c(C)c1C(=O)N1CCN(C)CC1`, with 18.7 µM (active); and `COc1cc(F)c(C(C)C)cc1-c1ccc(C(F)(F)F)cc1CN1C(=O)O[C@H](c2cc(C(F)(F)F)cc(C(F)(F)F)c2)[C@@H]1C`, with “inactive”. `CCNC(=O)CCCC=CC[C@@H]1[C@H](C=CC(O)CCc2ccccc2)[C@@H](O)C[C@@H]1O` (stereo not given in full): the Potency result is “inactive”.

Regarding `CC1(COc2ccc3c(c2)ncn3-c2ccc3cccc(N4CCC(N)CC4)c3n2)COC1`, the Potency entry was “inactive”.

Consider `CC(C)(F)C[C@H](N[C@@H](c1ccc(-c2ccc(S(C)(=O)=O)cc2)cc1)C(F)(F)F)C(=O)NC1(C#N)CC1`, for which the Potency result was “inactive”. Turning to `CNc1nc(-c2ccc3c(N)n[nH]c3c2)cc(N2C[C@@H](C(=O)NC3CCCCC3)CC[C@@H]2C)n1`, the Potency result was “inactive”.

As for `C[C@]12C=CC(=O)C=C1CC[C@@H]1[C@@H]2[C@@H](O)C[C@@]2(C)[C@@H]1CC[C@]2(O)C(=O)CO`, the Potency result was “inactive”. Take `NCC1CCC(C(=O)O)CC1` (stereo not given): the Potency result is “inactive”. The result for `O=C(O)C1=NC(C(=O)O)CC(C=CN2c3cc(O)c(OC4OC(CO)C(O)C(O)C4O)cc3CC2C(=O)O)=C1` (stereo not given) reads “inactive”; that for `O=C(O)C1=CO[C@@H](O[C@@H]2O[C@H](CO)[C@H](O)[C@H](O)[C@H]2O)[C@@H]2C(CO)=CC[C@H]12`, “inactive”; that for `CC(C)Oc1cc(Nc2nc(N[C@@H](C)c3ccc(F)cn3)ncc2Cl)[nH]n1`, 8.33 µM (active). Take `OC(c1cc(C(F)(F)F)nc2c(C(F)(F)F)cccc12)C1CCCCN1` (stereo not given): the Potency entry was “inactive”. For the compound `CCNC(=O)Nc1ccc(Oc2ncnc(N)c2C=NOC)cc1Cl`, the Potency entry was “inactive”. Then `OC[C@H]1O[C@@H](OCCc2ccc(O)cc2)[C@H](O)[C@@H](O)[C@H]1O`, with “inactive”; and `Cc1ccc(NC(=O)c2ccc(CN3CCN(C)CC3)cc2)cc1Nc1nc(-c2cccnc2)cs1`, with “inactive”; and `Cc1ccccc1C(C(=O)NC1CCCCC1)N(C(=O)CNc1ccc(C#N)cc1)c1cccc(F)c1` (stereo not given), with “inactive”. Then `O=C1Nc2ccc(I)cc2C1=Cc1cc(Br)c(O)c(Br)c1`, with “inactive”; and `CNC(=O)c1c(-c2ccc(F)cc2)oc2cc(N(CCO)S(C)(=O)=O)c(C3CC3)cc12`, with “inactive”; and `O=c1cc(-c2ccc(O)c(O)c2)oc2cc(O)cc(O)c12`, with “inactive”.
